Shown is part of a subset that was picked to be rich in hits.
TDP1 cell noCPT = qHTS for Inhibitors of human tyrosyl-DNA phosphodiesterase 1 (TDP1): qHTS in cells in absence of CPT; DT40 Tdp1-/- hTDP1 cells, no CPT, ATP luminescence, 48 h; Potency, µM (series often up to 46.2 µM), inactives show at the highest dose activity change, negative = growth inhibition, hits mostly inhibitors; 420,000 tested, 15% active; also: potency is read from the fitted curve at half-maximal effect; nearly all actives have a fitted effect of over 55% in size
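Growth kinetics read by CellTiter-Glo luminescence after ≥48 hr at 37 °C. Cells: DT40 Tdp1-/- stably carrying human TDP1, 400 per well, compound exposure in the absence of CPT (DMSO vehicle).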
HT1080 IDH1KD tx = qHTS for induction of synthetic lethality in tumor cells producing 2HG: qHTS for the HT-1080-IDH1KD cell line; HT-1080 IDH1 knockdown viability, ATP luminescence, 48 h; Potency, µM (top dose mostly 46.1 µM), for inactives: at the top dose activity, negative = toxicity, hits mostly cytotoxic; 360,000 tested, 2% active; AID 686971, 2013;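 also: potency is read from the fitted curve at half-maximal effect; 0% = DMSO wells and -100% = cell-free medium wells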
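HT-1080-IDH1KD cells (IDH1 knocked down), 750/well in RPMI with 5% FBS, treated with compound 48 h at 37 degrees C. Viability by CellTiter-Glo luminescence, normalised to DMSO and no-cell wells; concentration-response curves classed.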
ALOX12 inh = Primary qHTS assay for inhibitors of human arachidonate 12S-lipoxygenase (ALOX12): Round 2. Polyunsaturated fatty acid lipoxygenase ALOX12 (Homo sapiens), P18054. purified 12hLO, xylenol orange hydroperoxide absorbance. Potency, µM (series often up to 108 µM), for inactives: at the highest dose activity change, negative = inhibition, actives largely listed as inhibitors. 580,000 tested, 1.1% active. AID 1671190, 2021; also: potency is read from the fitted curve at half-maximal effect
Target sequence (P18054 whole entry, looked up): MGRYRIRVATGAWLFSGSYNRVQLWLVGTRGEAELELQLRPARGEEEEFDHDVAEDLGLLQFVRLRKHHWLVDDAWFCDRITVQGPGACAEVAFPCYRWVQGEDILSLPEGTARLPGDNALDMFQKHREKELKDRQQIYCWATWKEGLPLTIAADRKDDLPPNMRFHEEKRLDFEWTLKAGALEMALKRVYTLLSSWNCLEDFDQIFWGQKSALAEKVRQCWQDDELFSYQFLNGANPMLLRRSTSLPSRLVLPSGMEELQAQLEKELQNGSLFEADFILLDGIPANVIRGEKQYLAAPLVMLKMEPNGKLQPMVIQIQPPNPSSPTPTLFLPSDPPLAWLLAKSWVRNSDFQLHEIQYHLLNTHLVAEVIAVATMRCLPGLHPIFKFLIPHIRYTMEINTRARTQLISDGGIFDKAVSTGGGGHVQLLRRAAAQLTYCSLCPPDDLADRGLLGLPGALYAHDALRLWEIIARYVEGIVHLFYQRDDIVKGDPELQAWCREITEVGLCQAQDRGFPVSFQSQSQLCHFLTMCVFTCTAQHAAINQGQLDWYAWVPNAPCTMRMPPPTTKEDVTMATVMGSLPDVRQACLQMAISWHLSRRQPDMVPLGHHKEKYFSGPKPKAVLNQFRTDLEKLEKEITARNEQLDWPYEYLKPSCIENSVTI
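Hydroperoxide product was detected by ferrous iron/xylenol orange as the 573 to 405 nm absorbance ratio. Arachidonic acid at 40 uM (final) was turned over for 30 min at room temperature by 150 nM human 12hLO, pH 7.0 Hepes buffer, after 15 min compound preincubation.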
HT1080NT lethal = qHTS for induction of synthetic lethality in tumor cells producing 2HG: qHTS for the HT-1080-NT fibrosarcoma cell line. HT-1080-NT fibrosarcoma viability, CellTiter-Glo ATP luminescence, 48 h. Potency, µM (doses to about 46.1 µM), without a hit: top-dose activity, negative = less viability, hits mostly cytotoxic. 360,000 tested, 1.6% active. AID 686970, 2013;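 also: NT is the 2HG producing partner of a matched IDH1 knockdown line; potency is read from the fitted curve at half-maximal effect; 0% = DMSO-treated cells and -100% = media-only wells without cells; nearly all actives have a fitted effect of over 55% in size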
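Toxicity toward the 2HG-producing NT line was scored as %Activity, normalised to DMSO and no-cell wells, from CellTiter-Glo luminescence after 48 hours' treatment.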
TDP1 cell CPT = qHTS for Inhibitors of human tyrosyl-DNA phosphodiesterase 1 (TDP1): qHTS in cells in presence of CPT; chicken DT40 Tdp1-/-;hTDP1 cells + 20 nM CPT, ATP luminescence, 48 h; Potency, µM (highest dose often 46.2 µM), inactives show at the top dose activity change, negative = growth inhibition, hits mostly inhibitors; 420,000 tested, 12% active; also: potency is read from the fitted curve at half-maximal effect; nearly all actives have a fitted effect of over 55% in size
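Chicken DT40 Tdp1-/- cells complemented with human TDP1, 400 cells/well, exposed to compounds plus 20 nM camptothecin for at least 48 h at 37 C; viability read as ATP content by CellTiter-Glo luminescence.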
IL1B secr inh = qHTS for Inhibitors of Inflammasome Signaling: IL-1-beta AlphaLISA Primary Screen; 360,000 tested, 4.7% active; activity change, % at 57.5 µM; AID 743279, 2014; THP-1 LPS/ATP IL-1B secretion, AlphaLISA, 16 h; stronger effect = lower value; in the data active = activity change below about -50%; inconclusive = mostly about -30% to -49%
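Secreted IL-1B measured by AlphaLISA bead assay after 16 h compound exposure of THP-1 cells; compounds (final up to 57.5 uM) added 1 h before LPS (250 ng/mL) and ATP (1.25 mM) stimulation; lower signal means less secretion.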
Active calls of the source: *; ? = inconclusive; . = no result shown; [ ] = dose if it differs, or a comment. Unless noted, calls follow the shape of the dose curve; as a rule, active = well fitted curve in the direction sought with a large enough effect; inconclusive = small, poorly fitted or top-dose-only effect, or another doubt; inactive = no such curve, though single readings can be large; an effect the other way counts as inactive or inconclusive. Unless noted, % is scaled to controls: 0 for no effect and ±100 for the full control effect.

SMILES	TDP1 cell noCPT	HT1080 IDH1KD tx	ALOX12 inh	HT1080NT lethal	TDP1 cell CPT	IL1B secr inh
O=C(C1CC1)N1CC(Oc2ccccc2-c2nc(-c3cnccn3)no2)C1	.	.	57%	.	.	.
Cc1cc(N2C(=O)C(O)=C(C(=O)c3cc4ccccc4o3)C2c2cccc(Cl)c2)no1 (stereo unspecified)	?	-28%	?	-15%	?	-10
CCOC(=O)COc1ccc2cc(-c3ccc(OC)c(OC)c3)c(=O)oc2c1	.	.	15%	.	.	.
O=C1[C@H](Cc2ccccc2)NCC=CC[C@H](c2ccco2)N1Cc1ccccc1	?	-3%	?	-15%	21µM*	-11
O=C(/C=C/c1ccc(Br)o1)NC(c1ccccc1)c1ccccc1	?	-24%	?	-20%	9.2µM*	?
O=C(NCc1ccco1)c1cccc2c1C(=O)c1ccc(N3CCC(Cc4ccccc4)CC3)cc1S2(=O)=O	13µM*	-2%	.	0%	13µM*	33
Cn1nc(C2CCCN2)c2c(C(=O)NCc3ccc(F)cc3)cc(C3CC3)nc21 (stereo unspecified)	.	.	-2%[6.33 µM]	.	.	.
COc1ccc(-c2ccc(C(=O)NCc3ccc(C(F)(F)F)cc3)c3occc23)c(C)c1	16µM*	?	13%	?	18µM*	-22
O=C(Nc1cccc2cccnc12)c1ccc(OC2CCCC2)cc1	.	.	13%	.	.	.
COc1ccc(CNC(=O)CCS(=O)(=O)c2ccc3c(c2)CC(C)N3C(=O)C2CC2)cc1 (stereo unspecified)	3.7µM*	?	1%	-14%	15µM*	-14
Cc1ccc(NC(=O)C(=O)c2c[nH]c3ccccc23)c(C)c1	.	.	-1%	.	.	.
Cc1ccc(OC(F)F)c(NC(=O)Nc2cccc(C(F)(F)F)c2)c1	?	?	-7%	?	13µM*	-99*
Cc1ccc(CN2C(=O)NC3(CCCN(C(=O)c4cc5ccccc5[nH]4)C3)C2=O)cc1 (stereo unspecified)	.	.	13µM*	.	.	.
C[n+]1ccc(/C=C/c2cc[n+](C)c3ccccc23)c2ccccc21	0.079µM*	.	.	.	0.1µM*	.
C[S+](=O)([O-])N1Cc2ccccc2CC2(CCCN(CC3CCCC3)C2)C1 (stereo unspecified)	.	.	9%[6.33 µM]	.	.	.
O=C(Nc1ccc(S(=O)(=O)N2CCCC2)cc1)c1cc(-c2cccc(F)c2)no1	.	.	0%	.	.	.
COc1cc2c3nnc(-c4ccc(F)cc4)c-3cn(Cc3cccc(C)c3)c2cc1OC	2.6µM*	-7%	?	-11%	1.8µM*	-98*
COc1ccccc1C(C)NC(=O)c1ccc(Cl)cc1 (stereo unspecified)	.	.	-24%	.	.	.
CCOc1ccc(CCN2C(=S)N([C@@H](Cc3ccc(O)cc3)CN3CCC[C@@H]3CN3C(=S)NC[C@@H]3CC(C)C)C[C@@H]2CC(C)C)cc1	21µM*	-23%	-53%	-17%	16µM*	-59*
S=C1NC2(CCCCC2)N=C1c1ccc(Br)cc1	.	.	-21%	.	.	.
COc1ccc(-c2csc(/C(C#N)=C(\O)CSc3nccn3C)n2)cc1OC	15µM*	-7%	0%	-11%	?	-15
C[n+]1c(/C=C/c2ccc3c(c2)OCO3)ccc2ccccc21	2%	7%	36%	14%	13%	-22
COc1ccc(/C=C/C(=O)Nc2ccccc2C(=O)NCC(c2ccc(OC)cc2)N(C)C)cc1 (stereo unspecified)	23µM*	?	-6%	?	18µM*	-78*
NS(=O)(=O)c1ccc(NC(=S)N2CCN(Cc3ccc(Cl)c(Cl)c3)CC2)cc1	?	-13%	-1%	-25%	?	-72*
N#Cc1cnn(-c2nc(SCc3ccccc3)nc3sc4c(c23)CCCC4)c1N	4%	-24%	-10%	-25%	-20%	17
SMILES	TDP1 cell noCPT	HT1080 IDH1KD tx	ALOX12 inh	HT1080NT lethal	TDP1 cell CPT	IL1B secr inh
Cc1oc2cc3oc(=O)c(CCC(=O)NC4CC4)c(C)c3cc2c1C	9.2µM*	5%	1%	17%	5.8µM*	-15
CN1CCN(S(=O)(=O)c2ccc(Nc3cccc(Cl)c3)c([N+](=O)[O-])c2)CC1	23µM*	-12%	9%	-10%	?	-8
Cc1[nH]c2ccc(C(=O)OCCN(C)C)cc2c1C	-22%	-3%[9.24 µM]	184%	10%	-4%	-3
COc1ccc(-c2oc(NC(=O)CSc3nncn3C)c(C#N)c2-c2ccc(OC)cc2)cc1	?	16µM*	33%	?	?	-8
CC(=O)Nc1ccc(C(=O)N2CCc3cc4c(cc3C2C)OCCCO4)cc1 (stereo unspecified)	18µM*	-12%	-6%	-5%	?	11
Cc1ncoc1C(=O)N1CCC(c2noc(-c3ccncc3)n2)C1 (stereo unspecified)	.	.	11%	.	.	.
COc1ccccc1/C=C1\SC(=S)N(NS(=O)(=O)c2ccc(C)cc2)C1=O	2%	-6%	35µM*	-4%	-4%	-8
Cc1c(-c2ccccc2)nc2ccccc2c1C(=O)OCc1ccc(-c2ccccc2)cc1	.	.	5%	.	.	.
CN(C)S(=O)(=O)c1ccc(C(=O)/C=C/c2cccnc2)cc1	21µM*	-17%	-25%	-2%	8.2µM*	-4
O=C(CSc1nnc(COc2cccc3cccnc23)o1)N1CCCC1	-27%	3%	1%	3%	-4%	14
CN1CC(=O)N(C2CCCNCC2)Cc2c(NCCN3CCOCC3)ncnc21 (stereo unspecified)	.	.	-26%[6.33 µM]	.	.	.
COc1ccc(OC)c(C(C)NC(=O)c2ccco2)c1 (stereo unspecified)	?	-28%	5%	?	23µM*	7

Bioassay records: PubChem BioAssay, National Center for Advancing Translational Sciences (NCATS)
